Where “and” joins values, the source holds several entries; their conditions need not be identical. Equal entries are not always repeated. Values without a mark were called inactive. Records with an inconclusive call do not appear. A call without a number means that no potency is given here. Calls of active or inactive are those of the source. Unless noted, the call rests on the fitted dose curve; in most records, active means well fitted curve in the direction sought with a large enough effect in the repeat runs; inconclusive means weak or mixed curves; inactive means no such curve, though single readings can be large; an effect the other way counts as inactive or inconclusive.
Legend:
[1] = biological target: Progesterone receptor (Homo sapiens) (UniProt P06401); test: qHTS assay to identify small molecule agonists of the progesterone receptor (PR) signaling pathway (AID 1346784; calls by dose curve; further: nearly all actives have a fitted effect of over 30% in size; further: potency means the concentration at half of the fitted maximal effect); settings: PR-UAS-bla HEK293T, beta-lactamase FRET ratio, 16 h; series mostly up to 92.4 µM
In short: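 Beta-lactamase reporter read-out: after 16 hr compound treatment at 37C and a further 2 hr at room temperature with LiveBLAzer B/G FRET substrate, fluorescence was measured in PR-UAS-bla HEK 293T cells grown in 2% charcoal-stripped serum.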

[2] = qHTS assay to identify small molecule antagonists of the progesterone receptor (PR) signaling pathway - cell viability counter screen (AID 1346798); settings: PR-UAS-bla HEK293T viability, CellTiter-Glo luminescence, 16 h; series mostly up to 92.4 µM; further: nearly all actives have a fitted effect of over 50% in size; further: potency means the concentration at half of the fitted maximal effect
In short: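 HEK293T PR-UAS-bla, 2% charcoal-stripped FBS; 4 hr pre-plate; cpd + R5020, 16 h 37C; LiveBLAzer read first; then CellTiter-Glo 30 min RT, luminescence.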

[3] = qHTS assay to identify small molecule agonists of the progesterone receptor (PR) signaling pathway - cell viability counter screen (AID 1346799; calls by dose curve; further: nearly all actives have a fitted effect of over 45% in size; further: potency means the concentration at half of the fitted maximal effect); settings: PR-UAS-bla HEK293T viability, CellTiter-Glo luminescence, 16 h; series mostly up to 92.4 µM
In short: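 Luminescence from CellTiter-Glo, added after the beta-lactamase FRET read in the same wells, gave cytotoxicity in PR-UAS-bla HEK293T cells treated with compounds for 16 hr at 37C.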

[4] = qHTS assay to identify small molecule antagonists of the TGF-beta/Smad signaling pathway - cell viability counter screen (AID 1346824); settings: SBE-bla HEK293T viability, CellTiter-Glo luminescence; series mostly up to 76.8 µM; further: nearly all actives have a fitted effect of over 50% in size
In short: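 SBE-bla HEK 293T cells, incubated overnight, then compound plus 0.25 ng/mL TGF-beta1 (stock added) for 5 hr at 37 C. Viability was read in the same wells by CellTiter-Glo luminescence after 30 min at room temperature.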

[5] = qHTS assay to identify small molecule agonists of the TGF-beta/Smad signaling pathway - cell viability counter screen (AID 1346829); settings: SBE-bla HEK293T viability, CellTiter-Glo luminescence, 5 h; series mostly up to 76.8 µM; further: top concentration of the series differs between compounds; nearly all actives have a fitted effect of over 45% in size
In short: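 SBE-bla HEK 293T cells plated overnight, compound exposure 5 hr at 37 C. Viability read in the same wells by CellTiter-Glo luminescence after 30 min at room temperature, following the beta-lactamase read.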

[6] = qHTS assay to identify small molecule agonists of the TGF-beta/Smad signaling pathway (AID 1346859; active means well fitted activation curve with a large enough effect in the signal ratio in the repeat runs, not every such curve was filed as active; the % refers to the signal ratio); settings: SBE-bla HEK293T, TGF-beta/Smad beta-lactamase reporter, 5 h; series mostly up to 76.8 µM
In short: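 SBE-bla HEK 293T, 4,000 cells/well, plated o/n; cpd in DMSO, 5 hr, 37 C/5% CO2; B/G FRET substrate 2 hr RT; ex 405, em 460/530 nm.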

[7] = biological target: Thyrotropin-releasing hormone receptor (Homo sapiens) (UniProt P34981); test: qHTS assay to identify small molecule antagonists of the thyrotropin-releasing hormone receptor (TRHR) signaling pathway (AID 1346877; active means well fitted inhibition curve with a large enough effect in the repeat runs, not every such curve was filed as active); settings: TRHR-HEK293, TRH-induced calcium fluorescence, antagonist mode; series mostly up to 51.3 µM
In short: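 Screening used HEK293 cells engineered with TRHR, with a brief 5 min room-temperature compound exposure preceding addition of TRH to 1 nM. The read-out was kinetic calcium-dye fluorescence, concentration-response from 15 doses in triplicate.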

[8] = biological target: Thyrotropin-releasing hormone receptor (Homo sapiens) (UniProt P34981); test: qHTS assay to identify small molecule agonists of the thyrotropin-releasing hormone receptor (TRHR) signaling pathway (AID 1346891; calls by dose curve); settings: TRHR-HEK293 calcium fluorescence, agonist mode; series mostly up to 57.6 µM
In short: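 Intracellular calcium rise, read as fluorescence every second for 3 min, served as the agonist signal in dye-loaded HEK293 cells expressing TRHR; each compound ran at 15 concentrations in triplicate.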

[9] = Human pregnane X receptor (PXR) small molecule agonists, qHTS cell viability counter screen (AID 1346977); settings: PXR-Luc HepG2 viability, CellTiter-Fluor, 24 h; series mostly up to 92.4 µM; further: nearly all actives have a fitted effect of over 50% in size; further: potency means the concentration at half of the fitted maximal effect
In short: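 PXR-Luc HepG2, 2,000 cells/well, 5% charcoal-stripped FBS; 5hr settle; cpd 24hr, 37C/5% CO2; CellTiter-Fluor at 23hr, read 1hr later (fluorescence).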

[10] = Caspase-3/7 induction in CHO-K1 cells by small molecules, qHTS cell viability counter screen (AID 1346979); settings: CellTiter-Fluor fluorescence, 17 h; series mostly up to 92.4 µM; further: nearly all actives have a fitted effect of over 35% in size; further: potency means the concentration at half of the fitted maximal effect
In short: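 Cells (CHO-K1, wild type) are plated at 1,500 per well and incubated 5hr. Test compounds in DMSO are then pinned in, followed by 16hr at 37C and 5% CO2. Viability is read by CellTiter-Fluor fluorescence after 1hr.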

[11] = Caspase-3/7 induction in CHO-K1 cells by small molecules, qHTS assay (AID 1346980); settings: CHO-K1 caspase-3/7 induction, Caspase-Glo luminescence, 17 h; series mostly up to 92.4 µM; further: nearly all actives have a fitted effect of over 15% in size
In short: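 Wild-type CHO-K1 cells exposed to compounds for 17hr at 37 C, 5% CO2. Caspase-3/7 activity then measured by Caspase-Glo 3/7 luminescence after 30min at room temperature.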

[12] = Caspase-3/7 induction in HepG2 cells by small molecules, qHTS assay (AID 1346978); settings: HepG2 caspase-3/7 activation, Caspase-Glo luminescence, 17 h; series mostly up to 92.4 µM; further: nearly all actives have a fitted effect of over 15% in size
In short: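 Wild-type HepG2 cells, 2,000/well, settled 5 hr at 37 C and 5% CO2, then compound-treated for 17 hr; caspase-3/7 activity read by luminescent Caspase-Glo 3/7 after 30 min at room temperature.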

[13] = biological target: Cytochrome P450 2C19 (Homo sapiens) (UniProt P33261); test: Cytochrome P450 Family 2 Subfamily C Member 19 (CYP2C19) small molecule antagonists: luciferase reporter qHTS assay (AID 1671197); settings: P450-Glo CYP2C19 enzyme, luciferin luminescence, 1 h; series mostly up to 115 µM; further: nearly all actives have a fitted effect of over 65% in size; further: potency means the concentration at half of the fitted maximal effect
In short: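 P450-Glo CYP2C19 system: enzyme-substrate mix with compound 10 min at room temperature, then NADPH regeneration solution, 1 h at 37C. Proluciferin-to-luciferin conversion detected by luminescence after 20 min with detection reagent; ketoconazole as positive control.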

[14] = Caspase-3/7 induction in HepG2 cells by small molecules, qHTS cell viability counter screen (AID 1346981); settings: CellTiter-Fluor fluorescence, 17 h; series mostly up to 92.4 µM; further: nearly all actives have a fitted effect of over 30% in size; further: potency means the concentration at half of the fitted maximal effect
In short: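 Multiplexed with the caspase-3/7 assay: HepG2 cells, 16 hr compound treatment, CellTiter-Fluor viability detection by fluorescence.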

[15] = biological target: Nuclear receptor subfamily 1 group I member 2 (Homo sapiens) (UniProt O75469); test: Human pregnane X receptor (PXR) small molecule agonists, qHTS assay (AID 1346982); settings: PXR-Luc HepG2, CYP3A4 luciferase reporter, 24 h; series mostly up to 92.4 µM; further: nearly all actives have a fitted effect of over 35% in size; further: potency means the concentration at half of the fitted maximal effect
In short: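 We seeded PXR-Luc HepG2 cells in assay medium containing 5% charcoal-stripped FBS, added compounds 5 hr later, incubated 24 hr, and read luminescence with ONE-Glo reagent.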

[16] = biological target: Cytochrome P450 2D6 (Homo sapiens) (UniProt P10635); test: Cytochrome P450 Family 2 Subfamily D Member 6 (CYP2D6) small molecule antagonists: luciferase reporter qHTS assay (AID 1671196); settings: P450-Glo CYP2D6 enzyme assay, luciferin luminescence, 1 h; series mostly up to 115 µM; further: nearly all actives have a fitted effect of over 50% in size; further: potency means the concentration at half of the fitted maximal effect
In short: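 Luminescence (RLU), read 20 min after detection reagent, indicated CYP2D6 conversion of proluciferin to luciferin during a 1 h NADPH-dependent reaction at room temperature.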

[17] = biological target: Progesterone receptor (Homo sapiens) (UniProt P06401); test: qHTS assay to identify small molecule antagonists of the progesterone receptor (PR) signaling pathway (AID 1346795; active means well fitted inhibition curve with a large enough effect in the signal ratio in the repeat runs, not every such curve was filed as active; the % refers to the signal ratio; further: potency means the concentration at half of the fitted maximal effect); settings: PR-UAS-bla HEK293T, beta-lactamase FRET ratio, 16 h; series mostly up to 92.4 µM
In short: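 Read-out is fluorescence from the LiveBLAzer B/G FRET substrate, cleaved by a UAS-controlled beta-lactamase in PR-UAS-bla HEK293T cells after 16 hr exposure to compound plus 1 nM promegestone (final), followed by 2 hr at room temperature.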

[18] = biological target: Nuclear receptor subfamily 1 group I member 2 (Rattus norvegicus) (UniProt Q9R1A7); test: Rat pregnane X receptor (rPXR) activation by small molecules, qHTS assay (AID 1346983); settings: rPXR luciferase reporter cells, One-Glo luminescence, 24 h; active compounds read high; further: nearly all actives have a fitted effect of over 20% in size
In short: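 Cell-based rPXR activation assay: rPXR cells, 2,000 per well, rested 5hr at 37 C, then exposed to compounds in DMSO for 24 hr at 37 C. Luciferase activity read by One-Glo luminescence after 30 min at room temperature.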

[19] = biological target: Nuclear receptor subfamily 1 group I member 2 (Homo sapiens) (UniProt O75469); test: CYP3A4 induction through human pregnane X receptor (PXR) by small molecules, qHTS assay (AID 1346984); settings: DPX-2 HepG2 PXR, CYP3A4-luciferin luminescence, 24 h; series mostly up to 46.1 µM; further: nearly all actives have a fitted effect of over 40% in size; further: potency means the concentration at half of the fitted maximal effect
In short: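 qHTS, concentration-response format: HepG2 DPX-2 line, PXR/CYP3A4-luc. Exposure 24 h, 37C. Substrate Luciferin-IPA 3uM final, 3 h. Detection One-Glo, 30 min RT.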

[20] = biological target: Nuclear receptor subfamily 1 group I member 2 (Homo sapiens) (UniProt O75469); test: Human pregnane X receptor (PXR) activation by small molecules, qHTS assay (AID 1346985); settings: DPX-2 HepG2 CYP3A4-luciferase, 24 h; series mostly up to 38.3 µM; further: potency means the concentration at half of the fitted maximal effect; nearly all actives have a fitted effect of over 40% in size
In short: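 DPX-2 cells (HepG2 co-transfected with a PXR response element and a CYP3A4-promoter luciferase construct) were seeded at 2,000 per well, rested 5 hr at 37C, then exposed to DMSO-dissolved compounds for 24 hr. Activation was read as luciferase luminescence.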

Thyrotropin-releasing hormone receptor (Homo sapiens), sequence (P34981 whole entry, looked up): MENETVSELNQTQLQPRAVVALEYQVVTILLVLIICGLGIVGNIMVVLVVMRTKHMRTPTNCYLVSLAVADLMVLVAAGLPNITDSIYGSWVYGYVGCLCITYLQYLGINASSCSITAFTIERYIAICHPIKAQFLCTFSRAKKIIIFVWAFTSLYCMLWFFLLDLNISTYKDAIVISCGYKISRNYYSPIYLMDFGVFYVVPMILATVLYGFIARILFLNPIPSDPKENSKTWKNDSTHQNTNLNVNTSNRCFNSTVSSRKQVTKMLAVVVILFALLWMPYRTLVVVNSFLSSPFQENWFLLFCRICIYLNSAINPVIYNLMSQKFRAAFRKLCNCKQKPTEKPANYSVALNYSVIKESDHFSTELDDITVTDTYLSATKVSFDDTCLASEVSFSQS
Nuclear receptor subfamily 1 group I member 2 (Rattus norvegicus), sequence (Q9R1A7 whole entry, looked up): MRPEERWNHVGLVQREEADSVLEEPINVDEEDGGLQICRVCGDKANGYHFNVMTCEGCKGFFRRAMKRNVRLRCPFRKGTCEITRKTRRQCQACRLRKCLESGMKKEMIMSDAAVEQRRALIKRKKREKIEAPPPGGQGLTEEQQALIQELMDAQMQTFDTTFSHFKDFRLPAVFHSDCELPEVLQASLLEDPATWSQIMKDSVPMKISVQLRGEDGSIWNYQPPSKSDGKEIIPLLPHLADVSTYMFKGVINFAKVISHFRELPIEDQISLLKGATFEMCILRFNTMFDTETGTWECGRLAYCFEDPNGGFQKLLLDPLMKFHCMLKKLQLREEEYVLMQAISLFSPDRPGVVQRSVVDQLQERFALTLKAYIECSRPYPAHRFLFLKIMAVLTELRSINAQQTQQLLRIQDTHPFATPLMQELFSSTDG
Nuclear receptor subfamily 1 group I member 2 (Homo sapiens), sequence (O75469 whole entry, looked up): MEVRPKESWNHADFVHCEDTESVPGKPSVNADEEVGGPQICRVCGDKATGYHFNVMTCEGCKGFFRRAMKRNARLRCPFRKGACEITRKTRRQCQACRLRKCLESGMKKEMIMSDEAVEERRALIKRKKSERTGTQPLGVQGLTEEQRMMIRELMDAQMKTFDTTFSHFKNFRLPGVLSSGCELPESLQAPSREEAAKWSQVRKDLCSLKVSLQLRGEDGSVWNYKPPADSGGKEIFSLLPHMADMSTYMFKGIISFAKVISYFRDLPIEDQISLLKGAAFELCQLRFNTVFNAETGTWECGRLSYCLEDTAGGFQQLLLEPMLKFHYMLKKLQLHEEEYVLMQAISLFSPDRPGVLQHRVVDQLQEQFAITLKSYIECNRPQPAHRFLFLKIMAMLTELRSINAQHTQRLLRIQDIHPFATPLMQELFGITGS
Cytochrome P450 2D6 (Homo sapiens), sequence (P10635 whole entry, looked up): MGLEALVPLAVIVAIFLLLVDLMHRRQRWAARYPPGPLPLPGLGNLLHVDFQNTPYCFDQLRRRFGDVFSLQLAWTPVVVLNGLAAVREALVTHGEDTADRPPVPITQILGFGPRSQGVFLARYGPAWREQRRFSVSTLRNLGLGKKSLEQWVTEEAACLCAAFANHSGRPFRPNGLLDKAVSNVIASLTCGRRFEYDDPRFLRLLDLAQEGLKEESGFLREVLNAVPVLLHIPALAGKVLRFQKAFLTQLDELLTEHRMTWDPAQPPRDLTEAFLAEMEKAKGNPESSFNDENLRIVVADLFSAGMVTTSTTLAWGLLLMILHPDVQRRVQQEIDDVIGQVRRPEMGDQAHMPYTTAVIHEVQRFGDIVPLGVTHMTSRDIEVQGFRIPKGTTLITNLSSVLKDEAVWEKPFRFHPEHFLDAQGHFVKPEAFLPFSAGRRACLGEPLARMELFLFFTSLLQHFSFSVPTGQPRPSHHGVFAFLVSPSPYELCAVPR
Progesterone receptor (Homo sapiens), sequence (P06401 whole entry, looked up): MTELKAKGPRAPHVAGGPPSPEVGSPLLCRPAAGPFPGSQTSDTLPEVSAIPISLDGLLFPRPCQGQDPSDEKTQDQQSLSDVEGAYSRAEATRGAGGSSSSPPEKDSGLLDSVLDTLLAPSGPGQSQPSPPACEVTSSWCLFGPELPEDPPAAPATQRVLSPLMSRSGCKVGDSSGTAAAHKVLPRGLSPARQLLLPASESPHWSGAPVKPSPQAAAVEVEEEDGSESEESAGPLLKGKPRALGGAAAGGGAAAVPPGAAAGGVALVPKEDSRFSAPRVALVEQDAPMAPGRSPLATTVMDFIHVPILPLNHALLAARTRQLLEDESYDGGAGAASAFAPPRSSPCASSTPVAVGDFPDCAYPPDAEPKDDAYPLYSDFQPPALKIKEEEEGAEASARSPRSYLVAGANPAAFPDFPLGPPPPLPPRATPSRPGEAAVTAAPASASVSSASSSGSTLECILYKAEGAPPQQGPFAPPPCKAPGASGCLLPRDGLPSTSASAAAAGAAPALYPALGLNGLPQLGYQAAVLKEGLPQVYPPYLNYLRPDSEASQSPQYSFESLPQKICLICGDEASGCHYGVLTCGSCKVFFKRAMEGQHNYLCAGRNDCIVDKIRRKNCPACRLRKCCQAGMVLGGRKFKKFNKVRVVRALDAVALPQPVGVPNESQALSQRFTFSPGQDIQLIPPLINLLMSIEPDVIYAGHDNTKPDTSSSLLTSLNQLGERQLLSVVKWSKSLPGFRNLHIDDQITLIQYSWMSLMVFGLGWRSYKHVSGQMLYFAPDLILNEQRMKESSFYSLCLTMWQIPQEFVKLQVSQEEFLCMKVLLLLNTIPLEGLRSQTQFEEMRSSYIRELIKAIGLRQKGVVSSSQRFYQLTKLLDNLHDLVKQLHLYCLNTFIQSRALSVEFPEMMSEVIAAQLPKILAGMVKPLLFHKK
Cytochrome P450 2C19 (Homo sapiens), sequence (P33261 whole entry, looked up): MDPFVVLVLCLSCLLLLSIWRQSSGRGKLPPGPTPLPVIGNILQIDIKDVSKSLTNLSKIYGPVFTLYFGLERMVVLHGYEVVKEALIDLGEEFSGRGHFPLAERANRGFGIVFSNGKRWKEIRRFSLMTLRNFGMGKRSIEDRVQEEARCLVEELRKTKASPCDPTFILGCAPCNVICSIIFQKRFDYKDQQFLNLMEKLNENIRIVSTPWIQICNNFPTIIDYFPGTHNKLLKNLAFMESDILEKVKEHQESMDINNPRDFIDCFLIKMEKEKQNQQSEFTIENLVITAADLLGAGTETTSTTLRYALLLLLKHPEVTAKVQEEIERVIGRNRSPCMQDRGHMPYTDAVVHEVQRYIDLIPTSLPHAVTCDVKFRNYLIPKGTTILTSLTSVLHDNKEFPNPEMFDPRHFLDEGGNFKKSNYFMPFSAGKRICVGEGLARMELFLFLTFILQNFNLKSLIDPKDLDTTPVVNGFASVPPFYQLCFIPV

Structure (SMILES)	Potency [1]	Potency [2]	Potency [3]	Potency [4]	Potency [5]	Potency [6]	Potency [7]	outcome [8]	Potency [9]	Potency [10]	Potency [11]	Potency [12]	Potency [13]	Potency [14]	Potency [15]	Potency [16]	Potency [17]	max activation [18]	Potency [19]	Potency [20]
CN1CCC[C@@H]1CCO[C@](C)(c1ccccc1)c1ccc(Cl)cc1	inactive	21.1 µM (active)	8.41 µM (active)	inactive	inactive	inactive	inactive	inactive	21.1 µM (active)	26.6 µM (active)	inactive									
Cl[Si](Cl)(c1ccccc1)c1ccccc1	inactive	inactive	inactive	inactive	inactive	inactive	inactive	inactive	inactive	inactive	inactive	inactive	20.5 µM (active)							
COc1cc(S(=O)(=O)O)c(C)cc1N=Nc1c(O)ccc2cc(S(=O)(=O)O)ccc12	inactive	inactive	inactive	inactive	inactive	inactive	inactive	inactive	15.4 µM (active)	15.4 µM (active)	inactive	inactive	79.6 µM (active)	19.3 µM (active)	inactive	35.6 µM (active)				
Cc1c(N)cccc1C(F)(F)F	inactive			inactive	inactive	inactive	inactive	inactive	inactive	inactive	inactive	inactive	inactive		inactive	inactive	inactive			
CCN(CC)c1ccc2c(-c3ccc(S(=O)(=O)O)cc3S(=O)(=O)[O-])c3ccc(=[N+](CC)CC)cc-3oc2c1	inactive	inactive		inactive		inactive	inactive	inactive	5.01 µM (active)	6.31 µM (active)	inactive	inactive	92.2 µM (active)	8.91 µM (active)	inactive	29.2 µM (active)	inactive			
CCCCCCCC	inactive		inactive	inactive	inactive	inactive	inactive	inactive	inactive	inactive	inactive	inactive	inactive	inactive	inactive		inactive			
OC12N=C(c3ccccc3)SC1Cc1cc(Cl)ccc12 (configuration not stated)	inactive			inactive	inactive	inactive					inactive	inactive	0.126 µM (active)		10.9 µM (active)	39.9 µM (active)	43.3 µM (active)			
O=[N+]([O-])c1ccc(F)c(Cl)c1	1.09 µM (active)	inactive			inactive	inactive	inactive	inactive	inactive	inactive	inactive			inactive	inactive	inactive	inactive			
COc1ccc2cc1Oc1ccc(cc1)C[C@H]1c3c(cc4c(c3Oc3cc5c(cc3OC)CCN(C)[C@@H]5C2)OCO4)CCN1C	inactive		inactive	inactive	inactive		inactive	inactive	11.9 µM (active)	29.8 µM (active)	inactive		inactive	26.6 µM (active)	9.44 µM (active)	15.5 µM (active)	inactive	-17.4%	10 µM (active)	
CN1CCCCC1CCN1c2ccccc2Sc2ccc(S(C)=O)cc21 (configuration not stated)	inactive			inactive	inactive	inactive	inactive	inactive			inactive	inactive	inactive		4.73 µM (active)	0.0871 µM (active)	inactive	-2.96% and -0.765%	inactive	15.8 µM (active)
OC1CCC(C2CCCCC2)CC1 (configuration not stated)	inactive	inactive	inactive	inactive	inactive	inactive	inactive	inactive	inactive	inactive	inactive			inactive	inactive	39.9 µM (active)				
CC(=O)OCC=C(C)C	inactive		inactive	inactive	inactive	inactive			inactive	inactive	inactive	inactive	inactive	inactive	inactive	inactive	inactive			
CC1=Nc2ccccc2C1(C)C	inactive		inactive		inactive	inactive	inactive	inactive	inactive	inactive	inactive	inactive		inactive		71.1 µM (active)	30.7 µM (active)			
O=C1CCCCCCCCCCCCCCCO1	inactive	inactive	inactive	inactive	inactive	inactive	inactive	inactive	inactive	inactive	inactive	inactive	inactive	inactive	inactive	inactive				
CCC(C)n1ncn(-c2ccc(N3CCN(c4ccc(OC[C@H]5CO[C@](Cn6cncn6)(c6ccc(Cl)cc6Cl)O5)cc4)CC3)cc2)c1=O (some centres not stated)	inactive			inactive	inactive	inactive	inactive	inactive			inactive	inactive		inactive	2.98 µM (active)	inactive	inactive			

From PubChem BioAssay (Tox21)
